# About 7,900 targets were measured; listed, in parts, are those with a hit and a random draw of the rest. About 0.6% of all pairs of compound and target were hits. Unmarked numbers belong to inactive results.
# Tests used:
# Assay in all cases: log2 fold change, soluble protein after heating vs DMSO (PISA); higher = thermal stabilisation; K562 cells, 10 uM, 30 min; active = over 0.2 and 3.5 SD of the protein, either way, in both replicates (recomputed)
# [1] = compound: CC[C@@H]1C(=O)N(C)c2cnc(Nc3ccc(C(=O)NC4CCN(C)CC4)cc3OC)nc2N1C1CCCC1
# How it was run: (§1)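 Soluble protein was defined as the supernatant after 21,000xg for 90 min. It came from K562 cells at 2×10^6 cells/mL given 10 μM compound for 30 min, heated in aliquots for 3 min across 48°C-58°C, pooled, and extracted in PBS with 0.5% NP-40 at 4°C, and was quantified by TMTpro 16plex LC-MS/MS with equalised channel sums. Thermal stability against control samples, from duplicates, is reported as log2 fold change.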
# [2] = compound: CC[C@@H]1C(=O)N(C)c2cnc(Nc3ccc(C(=O)N[C@H]4CC[C@H](N5CCN(CC6CC6)CC5)CC4)cc3OC)nc2N1C(C)C [volasertib]
# How it was run: as §1
# [3] = compound: CC[C@H](C)[C@@H](C(=O)N[C@@H]([C@@H](C)O)C(=O)N[C@@H](CC(C)C)C(=O)[C@]1(CO1)C)NC(=O)[C@H]([C@@H](C)CC)N(C)C(=O)C [epoxomicin]
# How it was run: as §1
# [4] = compound: CCn1c(C(=O)N(C2CC2)C2CC2)cc2c3c(ncn3C)c(Nc3cc(C)n(C)n3)nc21
# How it was run: as §1
# [5] = compound: CCn1cc(-c2ccnc3[nH]c(-c4cccc(CN(C)C)c4)cc23)c(-c2ccc(NC(=O)N(C)C)cc2)n1
# How it was run: as §1
# [6] = compound: CN(C)CC(=O)Nc1ccc2[nH]c(=O)c3ccccc3c2c1
# How it was run: as §1
# [7] = compound: CN(CCOC1=CC=C(C=C1)C[C@H]2C(=O)NC(=O)S2)C3=CC=CC=N3 (racemic) [rosiglitazone]
# How it was run: as §1
# [8] = compound: CN1C2=C(C3=C1C(=O)N(N=C3)CC4=CC(=CC=C4)N)SC(=C2)S(=O)C
# How it was run: as §1
# [9] = compound: CN1CCC(CNc2ccc3ncc(-c4cccc(OC(F)(F)F)c4)n3n2)CC1
# How it was run: as §1
# [10] = compound: CN1CCN(CCOc2cc(OC3CCOCC3)c3c(Nc4c(Cl)ccc5c4OCO5)ncnc3c2)CC1 [saracatinib]
# How it was run: as §1
# [11] = compound: CN1CCN(c2nc(C3=C(c4c[nH]c5ccccc45)C(=O)NC3=O)c3ccccc3n2)CC1 [sotrastaurin]
# How it was run: as §1
# [12] = compound: CN1CC[C@H](c2c(O)cc(O)c3c(=O)cc(-c4ccccc4Cl)oc23)[C@H](O)C1 [alvocidib]
# How it was run: as §1
# [13] = compound: CN1CCc2c(c3ccccc3n2Cc2ccc(C(=O)NO)cc2)C1 [Tubastatin A]
# How it was run: as §1
# [14] = compound: CNC(=O)C1=CC=CC=C1NC2=NC(=NC=C2Cl)NC3=C(C=C(C=C3)N4CCOCC4)OC
# How it was run: as §1
# [15] = compound: CNC(=O)c1ccc(Nc2ncc(C(F)(F)F)c(NCc3nccnc3N(C)S(C)(=O)=O)n2)cc1 [defactinib]
# How it was run: as §1
# [16] = compound: CNCc1ccc(-c2[nH]c3cc(F)cc4c3c2CCNC4=O)cc1 [rucaparib]
# How it was run: as §1
# [17] = compound: CNc1nc(-c2ccc3c(N)n[nH]c3c2)cc(N2C[C@@H](C(=O)NC3CCCCC3)CC[C@H]2C)n1
# How it was run: as §1
# [18] = compound: COC(=O)N[C@@H](C)CNc1nccc(-c2cn(C(C)C)nc2-c2cc(Cl)cc(NS(C)(=O)=O)c2F)n1 [encorafenib]
# How it was run: as §1
# [19] = compound: COC(=O)[C@H](CCSC)NC(=O)C1=C(C=C(C=C1)NC[C@H](CS)N)C2=CC=CC=C2
# How it was run: as §1
# [20] = compound: CC[C@H](C)N1C=C(C2=C(C=C(C=C21)C3=CN=C(C=C3)N4CCNCC4)C(=O)NCC5=C(C=C(NC5=O)C)C)C
# How it was run: as §1
# Sequence of UniProt O75438 (O75438 whole entry, looked up): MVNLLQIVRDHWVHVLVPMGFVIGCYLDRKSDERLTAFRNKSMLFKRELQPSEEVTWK
# Sequence of UniProt Q8WUY8 (Q8WUY8 whole entry, looked up): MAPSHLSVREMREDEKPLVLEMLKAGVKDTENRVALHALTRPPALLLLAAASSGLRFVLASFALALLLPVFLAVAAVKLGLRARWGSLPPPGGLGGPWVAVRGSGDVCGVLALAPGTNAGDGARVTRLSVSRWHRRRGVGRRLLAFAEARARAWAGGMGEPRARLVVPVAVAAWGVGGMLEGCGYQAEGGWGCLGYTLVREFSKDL
# Sequence of UniProt Q9BVC4 (Q9BVC4 whole entry, looked up): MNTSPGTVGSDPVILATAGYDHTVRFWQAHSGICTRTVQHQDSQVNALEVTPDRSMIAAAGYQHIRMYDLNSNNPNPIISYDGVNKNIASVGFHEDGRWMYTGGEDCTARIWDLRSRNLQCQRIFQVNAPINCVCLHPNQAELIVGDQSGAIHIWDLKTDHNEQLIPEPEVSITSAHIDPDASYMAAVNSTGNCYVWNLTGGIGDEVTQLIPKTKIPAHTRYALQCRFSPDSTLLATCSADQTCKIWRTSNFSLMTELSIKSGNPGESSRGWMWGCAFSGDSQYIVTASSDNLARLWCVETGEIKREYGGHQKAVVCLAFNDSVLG
# Sequence of UniProt Q96H55 (Q96H55 whole entry, looked up): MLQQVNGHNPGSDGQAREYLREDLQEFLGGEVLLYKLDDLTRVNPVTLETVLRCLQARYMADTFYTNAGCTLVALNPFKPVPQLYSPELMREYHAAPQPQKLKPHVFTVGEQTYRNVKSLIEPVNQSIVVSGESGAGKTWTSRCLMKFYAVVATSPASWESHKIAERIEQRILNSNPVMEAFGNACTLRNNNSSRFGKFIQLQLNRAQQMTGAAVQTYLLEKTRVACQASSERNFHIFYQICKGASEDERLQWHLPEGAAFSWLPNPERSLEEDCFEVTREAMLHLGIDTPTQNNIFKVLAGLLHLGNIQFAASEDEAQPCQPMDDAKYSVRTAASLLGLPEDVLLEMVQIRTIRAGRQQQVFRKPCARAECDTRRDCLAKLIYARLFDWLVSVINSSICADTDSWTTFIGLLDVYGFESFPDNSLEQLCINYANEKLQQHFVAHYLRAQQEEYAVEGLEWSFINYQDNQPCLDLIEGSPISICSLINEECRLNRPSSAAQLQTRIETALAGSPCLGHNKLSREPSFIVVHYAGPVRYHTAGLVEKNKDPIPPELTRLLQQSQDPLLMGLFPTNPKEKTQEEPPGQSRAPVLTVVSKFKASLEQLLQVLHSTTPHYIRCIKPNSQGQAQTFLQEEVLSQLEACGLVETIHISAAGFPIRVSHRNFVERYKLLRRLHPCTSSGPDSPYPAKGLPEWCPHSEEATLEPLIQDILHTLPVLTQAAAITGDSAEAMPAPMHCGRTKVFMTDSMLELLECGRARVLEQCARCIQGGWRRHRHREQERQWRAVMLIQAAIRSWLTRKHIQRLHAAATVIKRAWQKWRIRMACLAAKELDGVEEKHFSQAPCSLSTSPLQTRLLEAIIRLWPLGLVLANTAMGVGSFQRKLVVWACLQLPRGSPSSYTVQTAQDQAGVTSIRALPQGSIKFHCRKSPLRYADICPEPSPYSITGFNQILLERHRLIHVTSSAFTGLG
# Sequence of UniProt P0C024 (P0C024 whole entry, looked up): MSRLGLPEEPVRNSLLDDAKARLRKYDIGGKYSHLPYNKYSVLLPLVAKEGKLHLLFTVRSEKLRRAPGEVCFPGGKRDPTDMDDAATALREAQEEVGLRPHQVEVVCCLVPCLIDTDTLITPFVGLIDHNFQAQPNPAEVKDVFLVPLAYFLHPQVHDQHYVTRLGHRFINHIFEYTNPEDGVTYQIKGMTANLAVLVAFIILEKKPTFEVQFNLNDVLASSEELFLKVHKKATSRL
# Sequence of UniProt O00483 (O00483 whole entry, looked up): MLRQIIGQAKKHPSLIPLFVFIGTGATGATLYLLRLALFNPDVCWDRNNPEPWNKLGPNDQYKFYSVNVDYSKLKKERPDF
# Sequence of UniProt Q86UD1 (Q86UD1 whole entry, looked up): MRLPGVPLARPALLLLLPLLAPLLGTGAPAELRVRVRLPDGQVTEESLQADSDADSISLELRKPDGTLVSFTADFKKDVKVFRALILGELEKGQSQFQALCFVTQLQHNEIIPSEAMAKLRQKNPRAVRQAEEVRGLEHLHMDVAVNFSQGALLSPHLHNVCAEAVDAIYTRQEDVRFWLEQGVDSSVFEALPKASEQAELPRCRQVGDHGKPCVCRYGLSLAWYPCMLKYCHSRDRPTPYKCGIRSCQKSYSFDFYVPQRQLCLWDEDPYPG
# Sequence of UniProt Q9UK23 (Q9UK23 whole entry, looked up): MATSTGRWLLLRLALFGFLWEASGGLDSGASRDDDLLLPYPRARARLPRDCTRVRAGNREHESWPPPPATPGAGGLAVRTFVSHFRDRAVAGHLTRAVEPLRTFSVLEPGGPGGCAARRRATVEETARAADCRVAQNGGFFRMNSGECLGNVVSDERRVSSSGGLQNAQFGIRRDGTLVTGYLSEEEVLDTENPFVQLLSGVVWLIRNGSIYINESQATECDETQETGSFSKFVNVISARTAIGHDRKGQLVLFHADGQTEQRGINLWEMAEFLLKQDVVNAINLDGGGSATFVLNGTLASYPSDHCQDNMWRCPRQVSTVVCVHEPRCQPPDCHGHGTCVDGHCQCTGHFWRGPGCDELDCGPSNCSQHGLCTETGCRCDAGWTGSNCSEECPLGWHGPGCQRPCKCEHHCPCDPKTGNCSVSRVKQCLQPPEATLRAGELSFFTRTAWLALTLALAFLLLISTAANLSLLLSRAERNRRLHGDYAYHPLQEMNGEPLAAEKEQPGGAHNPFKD
# Sequence of UniProt O75607 (O75607 whole entry, looked up): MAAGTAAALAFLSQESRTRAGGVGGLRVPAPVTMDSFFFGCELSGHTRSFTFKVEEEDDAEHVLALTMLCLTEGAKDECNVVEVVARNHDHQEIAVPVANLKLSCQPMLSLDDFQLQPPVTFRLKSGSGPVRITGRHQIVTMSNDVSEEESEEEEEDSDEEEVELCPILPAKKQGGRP
# Sequence of NA, A0A494C071 (A0A494C071 whole entry, looked up): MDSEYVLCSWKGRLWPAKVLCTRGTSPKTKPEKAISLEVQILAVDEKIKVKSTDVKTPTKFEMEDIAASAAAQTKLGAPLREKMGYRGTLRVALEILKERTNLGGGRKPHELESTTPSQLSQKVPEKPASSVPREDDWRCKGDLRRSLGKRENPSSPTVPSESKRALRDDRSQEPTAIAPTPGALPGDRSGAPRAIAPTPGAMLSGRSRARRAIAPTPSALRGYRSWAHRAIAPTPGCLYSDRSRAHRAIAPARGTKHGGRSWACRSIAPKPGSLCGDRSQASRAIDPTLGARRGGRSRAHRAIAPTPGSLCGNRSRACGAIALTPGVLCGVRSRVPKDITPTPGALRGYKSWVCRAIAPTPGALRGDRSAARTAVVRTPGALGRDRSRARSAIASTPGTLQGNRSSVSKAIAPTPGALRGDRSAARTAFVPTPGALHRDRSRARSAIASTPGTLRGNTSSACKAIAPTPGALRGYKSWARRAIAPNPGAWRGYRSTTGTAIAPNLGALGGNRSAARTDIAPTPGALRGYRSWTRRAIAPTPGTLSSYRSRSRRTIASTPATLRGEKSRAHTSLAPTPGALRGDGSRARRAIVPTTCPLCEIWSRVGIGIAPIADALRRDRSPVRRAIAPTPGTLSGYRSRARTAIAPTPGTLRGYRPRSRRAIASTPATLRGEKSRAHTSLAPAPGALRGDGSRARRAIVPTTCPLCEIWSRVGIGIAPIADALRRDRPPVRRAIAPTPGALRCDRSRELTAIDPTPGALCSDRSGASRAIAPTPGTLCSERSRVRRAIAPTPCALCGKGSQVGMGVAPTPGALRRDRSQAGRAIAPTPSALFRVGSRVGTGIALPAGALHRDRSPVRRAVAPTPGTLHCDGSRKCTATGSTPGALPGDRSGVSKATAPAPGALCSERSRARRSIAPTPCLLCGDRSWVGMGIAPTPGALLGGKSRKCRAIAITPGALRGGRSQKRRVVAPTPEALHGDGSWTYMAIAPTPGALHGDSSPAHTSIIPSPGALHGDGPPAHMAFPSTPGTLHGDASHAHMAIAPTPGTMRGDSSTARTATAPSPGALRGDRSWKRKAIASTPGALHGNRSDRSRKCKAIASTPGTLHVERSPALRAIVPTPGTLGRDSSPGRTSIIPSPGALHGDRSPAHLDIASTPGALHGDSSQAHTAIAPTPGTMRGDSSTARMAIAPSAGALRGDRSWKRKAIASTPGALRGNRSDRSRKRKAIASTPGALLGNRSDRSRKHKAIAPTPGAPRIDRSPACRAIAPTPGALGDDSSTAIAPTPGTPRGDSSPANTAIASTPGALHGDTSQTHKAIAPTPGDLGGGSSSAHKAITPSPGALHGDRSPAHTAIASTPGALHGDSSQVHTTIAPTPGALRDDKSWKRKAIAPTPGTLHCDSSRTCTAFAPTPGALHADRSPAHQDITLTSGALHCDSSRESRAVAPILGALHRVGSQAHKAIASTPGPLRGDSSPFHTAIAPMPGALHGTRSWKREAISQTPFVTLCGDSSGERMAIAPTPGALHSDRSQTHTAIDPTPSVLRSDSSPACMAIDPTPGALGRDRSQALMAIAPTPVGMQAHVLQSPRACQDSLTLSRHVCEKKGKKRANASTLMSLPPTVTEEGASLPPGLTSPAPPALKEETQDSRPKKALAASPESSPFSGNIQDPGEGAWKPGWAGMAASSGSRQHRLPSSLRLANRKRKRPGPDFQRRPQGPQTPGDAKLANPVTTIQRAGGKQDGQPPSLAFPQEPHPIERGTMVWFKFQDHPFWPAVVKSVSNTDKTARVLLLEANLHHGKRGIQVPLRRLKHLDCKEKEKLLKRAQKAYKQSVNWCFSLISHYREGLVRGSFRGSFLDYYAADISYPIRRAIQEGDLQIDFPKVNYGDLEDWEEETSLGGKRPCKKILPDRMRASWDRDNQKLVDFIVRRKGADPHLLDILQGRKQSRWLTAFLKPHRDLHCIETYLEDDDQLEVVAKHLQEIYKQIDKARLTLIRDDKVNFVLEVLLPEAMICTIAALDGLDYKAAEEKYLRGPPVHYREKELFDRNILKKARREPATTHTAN
Target,log2 fold change [1],log2 fold change [2],log2 fold change [3],log2 fold change [4],log2 fold change [5],log2 fold change [6],log2 fold change [7],log2 fold change [8],log2 fold change [9],log2 fold change [10],log2 fold change [11],log2 fold change [12],log2 fold change [13],log2 fold change [14],log2 fold change [15],log2 fold change [16],log2 fold change [17],log2 fold change [18],log2 fold change [19],log2 fold change [20]
MRPS26 (UniProt Q9BYN8),0.011,-0.094,0.033,-0.094,-0.023,0.003,0.053,0.052,-0.092,-0.094,-0.013,0.025,0.156,0.003,-0.01,0.093,0.122,0.089,0.003,
NPM3 (UniProt O75607),0.065,0.124,,0.036,0.014,-0.011,-0.122,0.143,0.145,0,0,0.032,0.031,-0.06,0.001,0.155,-0.042,0.034,-0.04,-0.099
NDUFA4 (UniProt O00483),0.033,0.042,0.369 (active),0.09,0.019,-0.039,-0.026,0.018,0.101,0.021,0.021,0.022,-0.029,0.009,-0.03,-0.106,-0.129,-0.04,0.001,-0.019
MLST8 (UniProt Q9BVC4),-0.22,-0.353 (active),-0.02,-0.099,,0.109,-0.029,-0.016,,-0.124,-0.003,-0.034,0.124,-0.116,-0.092,0.099,0.014,0.101,-0.106,0.05
NIPSNAP3B (UniProt Q9BS92),-0.238,-0.028,,-0.039,-0.019,-0.088,-0.069,-0.176,0.073,0.122,0.066,-0.029,0.01,0.112,-0.026,0.31 (active),-0.088,-0.289,0.008,0.039
NDUFB1 (UniProt O75438),-0.004,-0.08,0.396 (active),-0.026,-0.102,0.006,0.009,,0.282 (active),,0.015,-0.042,-0.09,-0.01,-0.021,-0.035,,0.001,0.034,-0.099
ORC5 (UniProt O43913),-0.196,-0.42,,-0.071,-0.103,0.105,0.084,-0.029,-0.203,-0.081,0.149,-0.195,0.093,-0.097,-0.182,0.094,-0.009,0.033,-0.05,0.074
NAT14 (UniProt Q8WUY8),-0.192,-0.261,-0.024,0.064,,0.077,0.095,-0.107,,-0.054,0.068,-0.134,-0.02,0,-0.235,-0.002,-0.005,0.002,0.163,0.063
NAGPA (UniProt Q9UK23),0.213,0.555 (active),0.071,-0.022,0.084,,-0.061,-0.084,-0.083,-0.009,-0.017,-0.008,0.068,0.022,,-0.132,-0.049,0.014,,-0.065
MRPS16 (UniProt Q9Y3D3),0.012,-0.088,0.041,0.047,-0.116,0.046,-0.071,,0.052,,-0.039,-0.098,0.008,-0.115,0.043,0.084,,0.138,0,0.018
MYLK (UniProt Q15746),-0.015,-0.148,,-0.047,0.042,0.184,0.202,-0.126,-0.005,0.177,-0.036,-0.091,0.036,0.716,-0.034,-0.083,-0.079,0.337,-0.216,-0.172
MYH16 (UniProt Q9H6N6),,0.077,,0.029,-0.067,0.011,0.065,,0.26,,-0.224,0.138,-0.069,-0.075,0.013,,,,-0.171,0.156
NELFCD (UniProt Q8IXH7),,-0.562 (active),-0.052,-0.044,-0.113,0.298,0.015,-0.05,0.226,-0.114,,-0.378,,0.024,-0.228,,-0.002,,-0.085,0.244
NA (UniProt J3KR12),,,0.079,,,,0.148,,,,,,,,,,,,,-0.021
OAF (UniProt Q86UD1),,,,-0.087,,,,,,,0.139,,,0.043,,,,,,
OPHN1 (UniProt O60890),0.036,,0.043,-0.019,-0.143,,0.121,0.108,-0.095,-0.033,0.011,0.094,-0.008,-0.036,,-0.011,-0.01,0.038,,-0.016
NUDT7 (UniProt P0C024),,,-0.067,0.058,-0.055,,0.038,,0.322,,0.035,,-0.045,0.052,,,,,,0.187
NIPSNAP2 (UniProt C9J7B1),,,,,,,-0.065,,,,-0.073,,,,,,,,,
NAP1L1 (UniProt B7Z9C2),-0.118,,,-0.132,0,-0.244,0.146,-0.053,-0.152,-0.168,,,,0.041,-0.117,-0.041,-0.706,-0.114,-0.007,-0.008
MYO19 (UniProt Q96H55),,0.007,0.097,-0.138,-0.215,-0.081,0.121,0.076,0.404,-0.066,,0.001,,-0.046,0.093,,0.09,,0.103,0.011
"NA, A0A494C071",-1.54 (active),,-0.11,,0.189,-0.122,0.125,-0.028,-1.73 (active),0.033,,0.062,-0.197,,0.044,-0.359,-0.062,0.027,0.124,0.38

# Source: the supplement of paper PMC10849652
